A short description of the test: probe aLefty1 binding on compound microarray – biochemical, small-molecule microarray, 635/667 nm fluorescence, primary screen (AID 1153).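 Note: score merges spot fluorescence with signal-to-noise ratio from the scanned slide images.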 The settings on record: higher = more signal.
In turn, `COC(=O)C1(Cc2ccccc2)C=C2C(=C(C(C)C)C(=O)C2C)CN1` (stereo not drawn) registered a composite z-score of 0.276.
Regarding `Cc1c(NC(=O)/C(C#N)=C/C=C/c2ccccc2[N+](=O)[O-])c(=O)n(-c2ccccc2)n1C`, the composite z-score was -0.184.
To `[N-]=[N+]=NCc1ccccc1C[C@@]1(C(=O)NCCN2CCOCC2)N=C(c2ccc(OCCCO)cc2)O[C@@H]1c1ccccc1N=[N+]=[N-]` belongs 0.534; to `C[n+]1ccc(CCCO)cc1`, 0.33; to `CN1C(=O)C2C=CC(C(O)c3c(F)cccc3Cl)N(Nc3ccccc3)C2C1=O` (stereo not drawn), 0.277.
The figure for `C=C[C@@H](C)[C@H](OC(=O)Nc1ccc(SC)cc1)c1ccc(OCCO)cc1` is -0.33; for `CC(C)C(O)C1C=CC2C(=O)N(C)C(=O)C2N1N(c1ccccc1)c1ccccc1` (stereo not drawn) it is 0.213; for `O=C1c2ccccc2[C@](Cc2ccccc2I)(C(=O)NCc2ccccc2)[C@H](c2ccc(CO)cc2)N1C1CCCCC1` it is 0.254.
The figure for `CC(=O)n1cc(C(O)C2C=CC3C(=O)N(Cc4ccccc4)C(=O)C3N2n2cnnc2)c2ccccc21` (stereo not drawn) is -0.0867; for `COc1cc2c(cc1OC)CN(C(=O)[C@H]1[C@@H]3C(=O)O[C@@H](c4ccccc4)[C@@H](c4ccccc4)N3[C@@H](c3ccc(OCCO)cc3)[C@]13C(=O)Nc1ccc(C#CC4(O)CCCCCC4)cc13)CC2` it is 1.51.
`O=c1cccc(-c2ccc(C(F)(F)F)cc2)o1`: the composite z-score was -0.103.
For the compound `COc1ccc(C(O)C2C=CC3C(=O)N(Cc4ccccc4)C(=O)C3N2n2cnnc2)c2ccccc12` (stereo not drawn), the composite z-score amounted to 0.425.
`CC(C)(C)OC(=O)CC[C@]1(C(=O)NCCN2CCOCC2)N=C(c2ccc(OCCCO)cc2)O[C@H]1c1ccccc1N=[N+]=[N-]` yielded a composite z-score of 0.591.

Values taken from PubChem BioAssay.
